These results are taken from PubChem BioAssay.

Experiment [1] can be described thus: rapamycin-like changes in RPL19A-GFP expression – cell-based, S. cerevisiae, multiplex flow cytometry, primary screen (AID 1862; in the data active = percent of DMSO control GFP below about 86%;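 note: lower values mimic rapamycin by blocking the RPL19A rise seen in DMSO cells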). As to conditions: S. cerevisiae RPL19A-GFP strain, flow cytometry fluorescence, 3 h; at 10 µM; stronger effect = lower value. Background: Flow cytometry measures light scatter and fluorescence of single cells or particles in a stream.
The nature of experiment [2]: TOR pathway GLN3 branch reporter MEP2-GFP changes – S. cerevisiae, multiplex flow cytometry, primary screen (AID 1867;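 active = GFP response, as percent of the DMSO control, above the screen-wide mean plus 3 SD, about 139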;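 note: median GFP channel fluorescence of barcode-gated MEP2-GFP cells measured by flow cytometry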). As to conditions: S. cerevisiae MEP2-GFP strain, 3 h, at 10 µM, stronger effect = higher value, 100% means same as DMSO wells.
Experiment [3] is described as follows: TOR pathway RTG branch CIT2 reporter changes – S. cerevisiae, GFP fusion, multiplex flow cytometry, primary screen (AID 1870).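 Note: barcoded CIT2-GFP strain pooled with four other GFP strains with rapamycin as positive control; median GFP fluorescence per well over plate mean of DMSO wells so 100% = DMSO.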 As to conditions: S. cerevisiae CIT2-GFP expression, 3 h, at 10 µM, stronger effect = higher value.
Experiment [4] in a line: TOR pathway LAP4-GFP level changes – S. cerevisiae, multiplex flow cytometry, primary screen (AID 1873;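 active = GFP signal, as percent of the solvent control, above the screen mean plus 3 SD, about 149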). Particulars: S. cerevisiae LAP4-GFP expression, 3 h, at 10 µM, stronger effect = higher value.
The nature of experiment [5]: yeast AGP1-GFP level changes, GLN3 branch – cell-based, multiplex flow cytometry, S. cerevisiae, primary screen (AID 1887;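 active = GFP signal above the screen-wide mean plus 3 SD, that is over about 124.5% of the solvent control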;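 note: AGP1-GFP fusion strain of S. cerevisiae within a five-strain barcoded multiplex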). As to conditions: 3 h, at 10 µM, stronger effect = higher value.
A short description of experiment [6]: reduced mouse 2C T cell binding to pMHC/ICAM-1 vesicles – MLPCN validation set, flow cytometry, LFA-1/ICAM-1 modulator project, pilot screen (AID 2523;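 active = response below a set limit, under 55% cells CD8-positive and vesicle-bound, and CD8 cells' 90th-percentile brightness under 279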;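 for vesicle binding response: mean PE anti-B7-1 fluorescence of CD8+ cells relative to row control; 100% = QL9-loaded vesicles with DMSO vehicle in the same plate row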). Particulars: 2C mouse CD8+ T cells, at 7 µM, stronger effect = lower value; double positive events: measured here: CD8+/vesicle+ event percentage.
Experiment [7] deals with Integrin beta-1 (Homo sapiens) + Integrin alpha-4 (Homo sapiens) (UniProt P13612+P05556). Description: alpha4beta1 integrin LIBS antibody binding reduction – U937 cells, HUTS-21 mAb, flow cytometry, validation set, VLA-4 allosteric modulator project, pilot screen (AID 2674;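 active = inhibition above 50%, about 3 SD of the validation set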;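 note: antibody binding induced by the VLA-4 ligand LDV present at three times its Kd; 0% = LDV ligand with antibody and no compound and 100% = antibody without LDV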). As to conditions: HUTS-21 LIBS mAb binding, at 6.7 µM, stronger effect = higher value, binding induced by LDV ligand.
Integrin beta-1 (Homo sapiens) + Integrin alpha-4 (Homo sapiens), sequence (P05556 whole entry, looked up): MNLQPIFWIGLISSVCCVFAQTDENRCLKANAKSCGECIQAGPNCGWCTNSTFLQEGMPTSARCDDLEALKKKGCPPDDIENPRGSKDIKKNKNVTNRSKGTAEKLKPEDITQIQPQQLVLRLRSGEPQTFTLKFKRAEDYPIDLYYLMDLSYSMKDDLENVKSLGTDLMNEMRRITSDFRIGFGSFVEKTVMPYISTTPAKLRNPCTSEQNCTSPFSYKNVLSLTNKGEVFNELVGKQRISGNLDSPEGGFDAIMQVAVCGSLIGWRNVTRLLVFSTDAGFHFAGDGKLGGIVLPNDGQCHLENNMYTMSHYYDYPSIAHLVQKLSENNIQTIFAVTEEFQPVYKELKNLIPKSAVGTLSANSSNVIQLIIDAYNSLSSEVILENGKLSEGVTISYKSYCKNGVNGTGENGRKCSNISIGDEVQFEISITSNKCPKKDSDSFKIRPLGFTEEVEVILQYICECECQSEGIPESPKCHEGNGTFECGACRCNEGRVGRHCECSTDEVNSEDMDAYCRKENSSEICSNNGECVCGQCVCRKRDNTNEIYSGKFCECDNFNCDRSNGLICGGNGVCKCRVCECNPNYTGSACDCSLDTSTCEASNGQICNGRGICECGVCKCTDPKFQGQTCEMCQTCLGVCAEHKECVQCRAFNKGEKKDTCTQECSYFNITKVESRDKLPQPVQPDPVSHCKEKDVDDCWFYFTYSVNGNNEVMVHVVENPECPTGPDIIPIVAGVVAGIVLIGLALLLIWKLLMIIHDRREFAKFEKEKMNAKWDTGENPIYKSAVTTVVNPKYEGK
Integrin beta-1 (Homo sapiens) + Integrin alpha-4 (Homo sapiens), sequence (P13612 whole entry, looked up): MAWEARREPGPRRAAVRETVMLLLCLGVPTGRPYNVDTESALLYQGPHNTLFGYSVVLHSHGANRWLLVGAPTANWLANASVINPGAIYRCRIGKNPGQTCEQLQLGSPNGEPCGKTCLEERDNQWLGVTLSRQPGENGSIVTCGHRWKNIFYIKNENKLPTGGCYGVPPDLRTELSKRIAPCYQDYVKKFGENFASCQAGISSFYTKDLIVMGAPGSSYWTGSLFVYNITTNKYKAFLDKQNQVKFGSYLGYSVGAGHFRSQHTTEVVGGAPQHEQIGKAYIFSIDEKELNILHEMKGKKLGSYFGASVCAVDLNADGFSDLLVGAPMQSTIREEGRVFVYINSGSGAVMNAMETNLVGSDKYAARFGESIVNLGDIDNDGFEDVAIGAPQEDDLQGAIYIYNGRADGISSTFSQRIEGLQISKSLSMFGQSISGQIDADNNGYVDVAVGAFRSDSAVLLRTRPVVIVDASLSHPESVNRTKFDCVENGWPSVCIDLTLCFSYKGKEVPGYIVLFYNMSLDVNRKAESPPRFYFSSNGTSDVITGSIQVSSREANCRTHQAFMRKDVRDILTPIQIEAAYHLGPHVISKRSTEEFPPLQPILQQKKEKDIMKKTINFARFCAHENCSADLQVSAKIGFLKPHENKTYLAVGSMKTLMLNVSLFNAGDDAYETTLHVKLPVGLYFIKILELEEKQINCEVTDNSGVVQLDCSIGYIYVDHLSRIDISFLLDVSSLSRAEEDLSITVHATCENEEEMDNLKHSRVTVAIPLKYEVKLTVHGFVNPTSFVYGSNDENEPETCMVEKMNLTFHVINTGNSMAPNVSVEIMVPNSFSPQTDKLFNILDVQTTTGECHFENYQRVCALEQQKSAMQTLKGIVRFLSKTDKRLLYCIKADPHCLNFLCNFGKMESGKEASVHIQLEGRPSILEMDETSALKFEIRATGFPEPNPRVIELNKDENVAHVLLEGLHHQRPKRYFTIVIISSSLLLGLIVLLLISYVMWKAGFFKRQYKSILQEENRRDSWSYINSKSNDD

Experiment [8] is described as follows: calorie-restriction mimetic ROS inhibitors, yeast – validation compound set, pilot screen (AID 2706;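 active = superoxide response below 65% of plate, a cut near 3 SD across the whole screen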;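 note: yeast exposed to compound for one week at 30 degrees C before staining; 100% = mean of all compound wells on the same plate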). Particulars: S. cerevisiae aging, superoxide DHE fluorescence; at 10 µM, stronger effect = lower value.
For experiment [9], the target named is Beta-adrenergic receptor kinase 1 (Homo sapiens) (UniProt P25098). As to the kind of experiment: GRK2 binders displacing RNA aptamer, biochemical, validation, human GRK2, bead flow cytometry (AID 488806;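 active = aptamer binding inhibition above 30%, about 3 SD of noise from non-fluorescent compounds; inactive = inhibition at or below 30%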). As to conditions: bead-bound GRK2, FAM-aptamer displacement, at 10 µM, stronger effect = higher value.
Beta-adrenergic receptor kinase 1 (Homo sapiens), sequence (P25098 whole entry, looked up): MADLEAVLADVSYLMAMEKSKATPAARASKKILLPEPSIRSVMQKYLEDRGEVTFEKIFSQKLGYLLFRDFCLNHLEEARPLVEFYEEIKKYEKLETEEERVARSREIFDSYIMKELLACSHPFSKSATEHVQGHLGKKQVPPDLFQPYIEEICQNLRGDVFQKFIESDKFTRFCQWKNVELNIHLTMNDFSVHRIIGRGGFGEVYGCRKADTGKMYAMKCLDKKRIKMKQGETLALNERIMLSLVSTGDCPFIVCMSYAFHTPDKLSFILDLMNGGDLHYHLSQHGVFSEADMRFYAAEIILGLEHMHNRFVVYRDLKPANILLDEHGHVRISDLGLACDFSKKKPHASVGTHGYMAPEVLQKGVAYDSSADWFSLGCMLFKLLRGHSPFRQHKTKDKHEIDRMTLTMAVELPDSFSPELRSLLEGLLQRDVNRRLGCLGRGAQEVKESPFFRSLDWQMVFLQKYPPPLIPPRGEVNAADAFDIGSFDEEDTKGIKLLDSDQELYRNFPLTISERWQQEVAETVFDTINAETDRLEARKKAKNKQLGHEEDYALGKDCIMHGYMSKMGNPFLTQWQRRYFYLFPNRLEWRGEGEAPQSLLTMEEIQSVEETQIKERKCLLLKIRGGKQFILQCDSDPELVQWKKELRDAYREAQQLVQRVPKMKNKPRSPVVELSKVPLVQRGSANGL
Experiment [10] has as its target Beta-2 adrenergic receptor (Homo sapiens) (UniProt P07550). Description: agonist-induced loss of surface beta2AR – cell-based, FAP fluorogen, flow cytometry, validation set, pilot screen (AID 504459;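 active = percent response above 42, roughly 3 SD of non-fluorescent test compounds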;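 note: agonist-driven loss of surface beta2AR via internalization measured by FAP dye flow cytometry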). As to conditions: Am2.2-beta2AR cells, at 10 µM, stronger effect = higher value.
A short description of experiment [11]: cytosolic pH regulators acting via V-ATPase – S. cerevisiae, pHLuorin, HTS validation (AID 504600; in the data active = response above about 15%;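 note: plate controls were DMSO for no effect and reference compound for full effect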). Particulars: V-ATPase proton transport, at 10 µM, stronger effect = higher value.
Experiment [12] has as its system anti-desmoglein-3 scFv antibody binding to human DSG3. As to the kind of experiment: blockers of pathogenic pemphigus antibody–desmoglein-3 binding – biochemical, validation compound set, bead-based, flow cytometry, pilot screen (AID 588368;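 active = binding below the plate cutoff, the plate median minus 3 SD, with a reading above zero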;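 note: signal is the median channel fluorescence of bead-bound GFP antibody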). Particulars: Protein G beads, DSG3-Fc, scFv-GFP binding, at 10 µM, stronger effect = lower value.
The nature of experiment [13]: Nile Red efflux blockade in pump-expressing yeast – validation compound set, multiplex, phenotypic, pilot screen (AID 588506;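 active = efflux inhibition above 0.42, the validation set average plus 4 SD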;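 note: Nile Red retained in cells so higher fluorescence means more efflux inhibition; 0 = negative control wells and 1 = enniatin B 25 µM full block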). Particulars: S. cerevisiae pump-expressing triplex, Nile Red efflux flow cytometry; at 10 µM; stronger effect = higher value; the pumps come from Candida albicans.
Experiment [14] deals with ATP-binding cassette sub-family B member 6 (Homo sapiens) (UniProt Q9NP58). As to the kind of experiment: blockers of ABCB6-driven porphyrin uptake – K562-ABCB6 cells, flow cytometry, validation set, pilot screen (AID 588550;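 active = inhibition above the screen-wide mean plus 3 SD, about 51%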;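 note: 0% = DMSO wells and 100% = benzethonium chloride 70 µM positive control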). Particulars: K562-ABCB6 porphyrin accumulation, 1 h, at 10 µM, stronger effect = higher value.
ATP-binding cassette sub-family B member 6 (Homo sapiens), sequence (Q9NP58 whole entry, looked up): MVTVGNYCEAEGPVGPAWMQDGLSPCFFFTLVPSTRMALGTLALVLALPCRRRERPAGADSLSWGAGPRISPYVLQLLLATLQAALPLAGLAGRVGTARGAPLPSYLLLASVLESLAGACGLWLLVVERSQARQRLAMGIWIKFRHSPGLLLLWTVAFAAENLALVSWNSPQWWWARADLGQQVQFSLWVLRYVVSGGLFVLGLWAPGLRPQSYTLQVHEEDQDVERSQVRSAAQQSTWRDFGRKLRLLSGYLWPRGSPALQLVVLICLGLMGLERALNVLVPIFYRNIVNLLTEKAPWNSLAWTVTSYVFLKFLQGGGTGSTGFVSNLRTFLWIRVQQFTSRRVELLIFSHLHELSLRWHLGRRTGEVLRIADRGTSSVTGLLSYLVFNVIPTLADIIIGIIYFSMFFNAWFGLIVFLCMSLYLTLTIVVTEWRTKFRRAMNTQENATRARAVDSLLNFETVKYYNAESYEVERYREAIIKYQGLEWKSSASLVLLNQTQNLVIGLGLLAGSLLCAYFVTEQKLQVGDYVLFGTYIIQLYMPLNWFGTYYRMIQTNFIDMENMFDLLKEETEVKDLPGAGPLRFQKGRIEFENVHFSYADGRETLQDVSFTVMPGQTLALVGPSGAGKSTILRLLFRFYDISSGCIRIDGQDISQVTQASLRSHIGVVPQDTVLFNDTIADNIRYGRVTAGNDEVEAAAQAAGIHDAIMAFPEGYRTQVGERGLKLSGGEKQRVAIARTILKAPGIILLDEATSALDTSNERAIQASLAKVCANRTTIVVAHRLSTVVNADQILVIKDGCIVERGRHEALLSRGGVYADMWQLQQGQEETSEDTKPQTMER
Experiment [15] can be described thus: AML differentiation inducers, ER-HoxA9 marrow cells – cell-based, GFP/MAC1 double positive, flow cytometry, validation set, primary screen (AID 588685;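 active = differentiation response of at least 50%, scaled between solvent and reference control, from cells with both markers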;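 note: compound exposure lasts four days before antibody staining and flow analysis; 0% = DMSO wells and 100% = 5 µM fulvestrant positive control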). Particulars: stronger effect = higher value, normalized: vehicle 0, fulvestrant 100.
For experiment [16], the target named is AP-2 complex subunit beta (Homo sapiens) (UniProt P63010). Description: beta-arrestin/AP2 interaction blockers – biochemical, validation set, GST-AP2 beads, flow cytometry, pilot screen (AID 504541;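 active = inhibition above 54%, about 3 SD of non-fluorescent compounds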;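 note: AP2 carries R879A mutation and is captured from E. coli lysate; bead-bound FITC arrestin peptide fluorescence measuring arrestin peptide binding to AP2; 0% = DMSO wells and 100% = excess unlabeled arrestin peptide control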). Particulars: FITC arrestin peptide, at 10 µM, stronger effect = higher value, AP2 beta2 appendage fragment, R879A mutant.
AP-2 complex subunit beta (Homo sapiens), sequence (P63010 whole entry, looked up, the tested form may be a part, one chain of several): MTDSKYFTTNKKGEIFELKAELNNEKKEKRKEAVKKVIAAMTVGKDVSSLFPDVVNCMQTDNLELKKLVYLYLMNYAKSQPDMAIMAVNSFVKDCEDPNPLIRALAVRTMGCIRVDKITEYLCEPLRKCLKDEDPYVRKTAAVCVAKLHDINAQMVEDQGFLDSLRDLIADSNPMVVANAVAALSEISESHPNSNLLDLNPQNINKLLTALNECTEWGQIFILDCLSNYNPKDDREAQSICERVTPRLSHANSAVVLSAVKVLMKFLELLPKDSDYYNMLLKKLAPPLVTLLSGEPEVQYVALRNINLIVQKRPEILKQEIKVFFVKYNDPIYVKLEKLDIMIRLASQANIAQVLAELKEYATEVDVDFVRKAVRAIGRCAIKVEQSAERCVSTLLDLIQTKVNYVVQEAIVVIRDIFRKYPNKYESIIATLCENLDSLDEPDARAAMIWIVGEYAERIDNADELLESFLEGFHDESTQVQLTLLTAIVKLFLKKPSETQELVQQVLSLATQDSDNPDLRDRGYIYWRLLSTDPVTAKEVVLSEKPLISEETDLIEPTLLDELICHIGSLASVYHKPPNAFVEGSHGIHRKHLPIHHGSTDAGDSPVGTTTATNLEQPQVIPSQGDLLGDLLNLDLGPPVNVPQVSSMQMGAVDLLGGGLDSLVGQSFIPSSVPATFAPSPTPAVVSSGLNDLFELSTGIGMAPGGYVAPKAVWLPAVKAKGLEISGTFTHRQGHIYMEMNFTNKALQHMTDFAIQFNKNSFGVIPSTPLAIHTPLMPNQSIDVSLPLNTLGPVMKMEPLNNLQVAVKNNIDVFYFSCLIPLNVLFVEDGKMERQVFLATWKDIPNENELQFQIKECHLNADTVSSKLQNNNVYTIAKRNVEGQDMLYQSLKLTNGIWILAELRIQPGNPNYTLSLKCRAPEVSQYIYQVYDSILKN

Broadly, the inhibition is the change of the read-out against control, counted positive when it falls.

Records with an inconclusive call do not appear. Calls of active or inactive are those of the source.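 Rule for the calls, unless noted: active = percent response above a set limit, the screen-wide mean plus 3 SD (cut at about 130% in these data); inactive = the rest.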

Beta-2 adrenergic receptor (Homo sapiens), sequence (P07550 whole entry, looked up): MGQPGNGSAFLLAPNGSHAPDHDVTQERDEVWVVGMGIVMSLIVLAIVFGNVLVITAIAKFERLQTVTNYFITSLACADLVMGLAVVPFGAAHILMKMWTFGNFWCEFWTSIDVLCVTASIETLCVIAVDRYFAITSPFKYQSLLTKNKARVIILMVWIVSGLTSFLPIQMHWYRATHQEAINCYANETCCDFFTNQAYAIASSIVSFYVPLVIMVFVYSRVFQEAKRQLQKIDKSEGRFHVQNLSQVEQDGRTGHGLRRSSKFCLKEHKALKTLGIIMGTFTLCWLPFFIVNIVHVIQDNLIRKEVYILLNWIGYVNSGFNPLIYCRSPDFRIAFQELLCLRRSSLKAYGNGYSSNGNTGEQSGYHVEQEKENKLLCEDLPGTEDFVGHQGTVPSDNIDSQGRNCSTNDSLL

As for `O=C(NCCCCCc1nc2ccccc2[nH]1)c1ccccc1Cl`, the percent of DMSO control GFP in experiment [1] is 101% (inactive). Also, the results for the GFP response vs DMSO in experiment [2] and in [4] were 107% (inactive) and 95.9% (inactive), respectively. Besides, in experiment [3], the percent response of DMSO control was 98.6% (inactive). Moreover, the GFP response, % of DMSO in experiment [5] is 103% (inactive). This compound also gave a double positive events in experiment [6] of 62.5%. In addition, in experiment [6], the vesicle binding response is 124% (inactive). Also, the inhibition was -7.79% (inactive) in experiment [7] and 6% (inactive) in experiment [14]. Also, the superoxide response (% of plate) in experiment [8] is 102% (inactive). Further, the aptamer binding inhibition in [9] was 3% (inactive). The figures for the response in experiment [10] and in [11] were 25.8% (inactive) and -2.36% (inactive), respectively. Also, the binding (% of control) in experiment [12] is 109% (inactive). Besides, the efflux inhibition (fraction of control) in experiment [13] is 0.69 (active). Besides, in experiment [15], the differentiation response was 10.1% (inactive).

`CC(C)c1ccccc1OCCNC(=S)NC(=O)c1cccnc1`: the percent of DMSO control GFP in experiment [1] is 98.2% (inactive). The GFP response vs DMSO is 97.4% (inactive) in experiment [2] and 96.5% (inactive) in [4]. For the same compound, in [3], the percent response of DMSO control was 92% (inactive). Further, the GFP response, % of DMSO in experiment [5] was 96.3% (inactive). Moreover, the double positive events in experiment [6] amounted to 62.4%. Moreover, the vesicle binding response in [6] is 185% (inactive). The inhibition in experiment [7] is 22.8% (inactive); in [14] it was 3% (inactive). In addition, the superoxide response (% of plate) in experiment [8] is 105% (inactive). In experiment [9], the aptamer binding inhibition is -3% (inactive). The values for the response in experiment [10] and in experiment [11] were 4.29% (inactive) and -2.54% (inactive), respectively. Moreover, the binding (% of control) in experiment [12] was 99.7% (inactive). The efflux inhibition (fraction of control) in experiment [13] was 1.3 (active). The differentiation response in [15] is 100% (active).

Take `CCOC(=O)NN1C(=O)c2ccccc2NC1c1ccc(OC)c(OC)c1` (stereo not given): the percent of DMSO control GFP in experiment [1] is 95.1% (inactive). Also, the GFP response vs DMSO in experiment [2] and in experiment [4] was 103% (inactive) in each case. The percent response of DMSO control in experiment [3] is 95.9% (inactive). In addition, the GFP response, % of DMSO in experiment [5] was 99.6% (inactive). The compound further gave a double positive events in [6] of 64.4%. Moreover, the vesicle binding response in [6] is 121% (inactive). In addition, the inhibition was 7.22% (inactive) in experiment [7], -4.55% (inactive) in [16] and 14% (inactive) in experiment [14]. Besides, the superoxide response (% of plate) in experiment [8] is 99.5% (inactive). Further, the aptamer binding inhibition in experiment [9] is 2% (inactive). In addition, the response in experiment [11] was -6.37% (inactive). In experiment [12], the binding (% of control) was 102% (inactive). The efflux inhibition (fraction of control) in experiment [13] was -0.05 (inactive). Besides, the differentiation response in experiment [15] was 46.6% (inactive).

Turning to `CN(C)c1ccc(O)c2c1CC1CC3[C@@H](N(C)C)C(=O)C(C(N)=O)=C(O)[C@]3(O)C(=O)C1=C2O` (stereo not given in full), the percent of DMSO control GFP in experiment [1] was 100% (inactive). The results for the GFP response vs DMSO in experiment [2] and in experiment [4] were 101% (inactive) and 93.7% (inactive), respectively. The percent response of DMSO control in [3] was 97.6% (inactive). For the same compound, the GFP response, % of DMSO in experiment [5] was 93% (inactive). This compound showed a double positive events in [6] of 63%. Moreover, the vesicle binding response in experiment [6] was 162% (inactive). The inhibition in experiment [7] is 4.27% (inactive); in [16] it was 6.63% (inactive); in experiment [14], 6% (inactive). In addition, in experiment [8], the superoxide response (% of plate) is 99.5% (inactive). The aptamer binding inhibition in experiment [9] is 29% (inactive). The response is 1.7% (inactive) in [10] and -2.16% (inactive) in experiment [11]. In addition, in [12], the binding (% of control) is 93.6% (inactive). Moreover, the differentiation response in experiment [15] was -3.11% (inactive).

On to `CCc1c(C)c2ccc(OCC(=O)OC(C)C)c(C)c2oc1=O`, for which the percent of DMSO control GFP in experiment [1] was 98.1% (inactive). The GFP response vs DMSO was 96.9% (inactive) in experiment [2] and 89.3% (inactive) in experiment [4]. The percent response of DMSO control in experiment [3] is 93% (inactive). In experiment [5], the GFP response, % of DMSO was 88.5% (inactive). In experiment [6], this compound displayed a double positive events of 57.1%. In addition, in experiment [6], the vesicle binding response is 142% (inactive). Moreover, the inhibition in [7] was 7.22% (inactive); in experiment [16], 19.5% (inactive); in experiment [14] it was 8% (inactive). Also, the superoxide response (% of plate) in [8] is 101% (inactive). In addition, the aptamer binding inhibition in experiment [9] is -3% (inactive). In experiment [11], the response is 3.44% (inactive). Besides, the binding (% of control) in [12] is 101% (inactive). The efflux inhibition (fraction of control) in experiment [13] was 0.29 (inactive). The differentiation response in [15] was -18% (inactive).
